A short description of experiment [1]: Primary qHTS for small molecule stabilizers of the endoplasmic reticulum resident proteome: Secreted ER Calcium Modulated Protein (SERCaMP) assay (AID 1508630). In outline: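 GLuc-SERCaMP-expressing SH-SY5Y cells, pretreated 16 h with compound, are challenged with thapsigargin to empty ER calcium stores; after 4 h, coelenterazine is added directly to the medium and luminescence is imaged.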
For orientation: In qHTS, concentration-response curves come from the screen itself.

Experiment [2] can be described thus: A High-Content qHTS Against Drug Library for the Identification of Small Molecules that Inhibit DYT1 Early Onset Primary Dystonia-Associated Cell Pathology (AID 1645839; calls by dose curve; also: series mostly up to about 46 µM). Summed up:
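Flp-In T-REx 293 cells with tetracycline-inducible EGFP-delE hTOR1A (WT EGFP-hTOR1A as reference), 800 cells/well; compound added with tetracycline, 48 h at 37 C. Fixed, permeabilized cells imaged; %pathology (punctate TorsinA) primary, cell count counterscreen.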

The target of experiment [3] is Cytochrome P450 2C9 (Homo sapiens) (UniProt P11712). The experiment in a line: Cytochrome P450 family 2 subfamily C member 9 (CYP2C9) small molecule antagonists: luciferase biochemical (cell-free) qHTS assay (AID 1645842; active = well fitted curve in the direction sought with a large enough effect in the repeat runs; an effect the other way counts as inactive or inconclusive; also: nearly all actives have a fitted effect of over 55% in size; also: potency is read from the fitted curve at half-maximal effect). In outline:
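Luminescence, after 20 min with luciferin detection reagent, reflected CYP2C9 turnover during a 1 h NADPH-driven reaction at 37C. Enzyme-substrate mix contained 0.4% bovine serum albumin and was preincubated with compound 10 min at room temperature.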

Experiment [4] can be described thus: Primary qHTS for inhibitors of nuclear receptor binding SET domain protein 2 (NSD2) in an isogenic RCH-ACV NSD2 p.E1099K mutant (9B) (AID 1645876). Also: nearly all actives have a fitted effect of over 70% in size. Also: potency is read from the fitted curve at half-maximal effect.
The target in experiment [5] is Cytochrome P450 2D6 (Homo sapiens) (UniProt P10635). The experiment in a line: Cytochrome P450 family 2 subfamily D member 6 (CYP2D6) small molecule antagonists: luciferase biochemical (cell-free) qHTS assay (AID 1645840; active = well fitted curve in the direction sought with a large enough effect in the repeat runs; an effect the other way counts as inactive or inconclusive; also: nearly all actives have a fitted effect of over 55% in size; also: potency is read from the fitted curve at half-maximal effect). In outline:
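P450-Glo luminescent screen: recombinant CYP2D6 enzyme–proluciferin substrate mix preincubated with compound 10 min at room temperature, then NADPH regeneration added for 1 h at room temperature. Detection reagent added for 20 min; luciferin light read as relative luminescence units.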

The target of experiment [6] is Cytochrome P450 3A4 (Homo sapiens) (UniProt P08684). The experiment can be described thus: Cytochrome P450 family 3 subfamily A member 4 (CYP3A4) small molecule antagonists: luciferase qHTS assay (AID 1645841; active = well fitted curve in the direction sought with a large enough effect in the repeat runs; an effect the other way counts as inactive or inconclusive; also: nearly all actives have a fitted effect of over 45% in size). In outline:
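P450-Glo CYP3A4 enzyme with proluciferin substrate preincubated 10 min with compound at room temperature, then NADPH regeneration 1 h. Luciferin detection reagent added for 20 min; luminescence recorded. Ketoconazole positive control.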

Each structure is given as a SMILES string. Inconclusive results are not listed. Activity calls are given as the source filed them. Unless noted, calls follow the shape of the dose curve; as a rule, active = well fitted curve in the direction sought with a large enough effect; inconclusive = small, poorly fitted or top-dose-only effect, or another doubt; inactive = no such curve, though single readings can be large; an effect the other way counts as inactive or inconclusive.

Cytochrome P450 3A4 (Homo sapiens), sequence (P08684 whole entry, looked up): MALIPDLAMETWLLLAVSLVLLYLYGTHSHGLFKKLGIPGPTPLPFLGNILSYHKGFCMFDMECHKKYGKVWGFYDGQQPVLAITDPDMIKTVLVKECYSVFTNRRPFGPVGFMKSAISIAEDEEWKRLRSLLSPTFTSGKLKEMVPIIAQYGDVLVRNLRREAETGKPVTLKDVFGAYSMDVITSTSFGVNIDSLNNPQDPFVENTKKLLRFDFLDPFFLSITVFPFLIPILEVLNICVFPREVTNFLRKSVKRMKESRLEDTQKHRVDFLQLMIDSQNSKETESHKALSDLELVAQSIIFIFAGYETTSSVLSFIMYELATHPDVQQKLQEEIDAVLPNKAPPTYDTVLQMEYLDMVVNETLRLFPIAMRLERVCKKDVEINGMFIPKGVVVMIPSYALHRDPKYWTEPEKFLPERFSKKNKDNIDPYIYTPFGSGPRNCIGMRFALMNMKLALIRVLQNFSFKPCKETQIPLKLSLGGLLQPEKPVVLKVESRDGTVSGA
Cytochrome P450 2C9 (Homo sapiens), sequence (P11712 whole entry, looked up): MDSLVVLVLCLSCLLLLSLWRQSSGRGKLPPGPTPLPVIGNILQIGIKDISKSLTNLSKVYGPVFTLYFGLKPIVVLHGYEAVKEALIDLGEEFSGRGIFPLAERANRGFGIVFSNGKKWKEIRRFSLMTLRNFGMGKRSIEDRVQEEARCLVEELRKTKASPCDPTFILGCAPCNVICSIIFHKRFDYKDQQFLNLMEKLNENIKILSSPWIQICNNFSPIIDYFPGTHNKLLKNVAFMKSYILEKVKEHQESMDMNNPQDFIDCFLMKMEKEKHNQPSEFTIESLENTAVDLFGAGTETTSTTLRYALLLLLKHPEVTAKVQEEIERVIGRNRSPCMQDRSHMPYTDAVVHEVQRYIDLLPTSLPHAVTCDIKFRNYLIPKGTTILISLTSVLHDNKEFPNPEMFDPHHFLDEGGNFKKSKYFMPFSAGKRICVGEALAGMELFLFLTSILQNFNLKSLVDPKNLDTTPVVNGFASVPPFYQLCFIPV
Cytochrome P450 2D6 (Homo sapiens), sequence (P10635 whole entry, looked up): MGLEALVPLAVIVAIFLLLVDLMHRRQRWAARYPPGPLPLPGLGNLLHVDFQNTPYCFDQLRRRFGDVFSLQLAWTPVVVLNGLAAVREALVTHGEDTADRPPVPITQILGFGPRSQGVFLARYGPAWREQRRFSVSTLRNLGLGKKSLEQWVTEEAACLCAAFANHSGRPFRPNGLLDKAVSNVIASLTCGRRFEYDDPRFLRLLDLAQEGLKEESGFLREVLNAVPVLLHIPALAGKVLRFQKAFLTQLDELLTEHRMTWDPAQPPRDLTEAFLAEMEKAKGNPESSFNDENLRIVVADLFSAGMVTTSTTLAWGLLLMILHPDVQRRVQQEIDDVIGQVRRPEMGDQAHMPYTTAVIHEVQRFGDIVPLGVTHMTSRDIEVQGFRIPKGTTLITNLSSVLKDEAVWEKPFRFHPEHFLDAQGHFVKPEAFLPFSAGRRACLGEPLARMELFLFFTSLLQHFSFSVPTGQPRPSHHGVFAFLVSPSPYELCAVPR

As to `COCCc1ccccn1`, the Potency entry in experiment [1], in experiment [2], in experiment [3] and in experiment [4] was “inactive” in each case.
For the molecule `O=C(CCCCC(=O)Nc1c(I)cc(I)c(C(=O)O)c1I)Nc1c(I)cc(I)c(C(=O)O)c1I`, the Potency result in experiment [1], in experiment [5], in experiment [3] and in experiment [4] was “inactive” each time.
As for `CCCCN(CCCC)C(C(N)=O)c1ccc(OC)cc1` (centres undefined), the Potency result in experiment [1], in experiment [3] and in experiment [4] was “inactive” each time. Further, in experiment [5], the Potency is 0.776 µM (active).
In the case of `CCCCCOc1ccc(C2SC(=O)NC2=O)cc1OCC` (centres undefined), the Potency entry in experiment [1] and in experiment [5] was “inactive” in each case. The Potency in experiment [3] was 7.76 µM (active).
Take `COc1ccc(-n2nc(CCC(=O)N(C)O)cc2-c2ccc(Cl)cc2)cc1`: the Potency result in experiment [1] is “inactive”. Also, the figures for the Potency in experiment [5], in experiment [3] and in experiment [4] were 4.9 µM (active), 2.75 µM (active) and 8.41 µM (active), respectively.
For `CCCCC(O)/C=C(C)/C=C/C=C/C(=O)N1CCCC1=O` (centres undefined) the same measures were “inactive”, “inactive”, “inactive” and “inactive”.
In the case of `CCCCC(CC)CNC(=O)CC(C)OC(=O)CCC(=O)O` (centres undefined), the Potency result in experiment [1], in experiment [2] and in experiment [4] was “inactive” throughout.
With `CC(=O)/C=C/C=C1/C2CCC(C2)C1(C)C` (centres undefined), the Potency result in experiment [1], in experiment [2] and in experiment [4] was “inactive” each time.
As to `CC1c2ccccc2CN1NC(=O)c1ccc(Cl)c(S(N)(=O)=O)c1` (centres undefined), the Potency entry in experiment [1], in experiment [5], in experiment [6], in experiment [3] and in experiment [4] was “inactive” each time.
On to `C/C(=C1\CCOC(=O)S1)N(C=O)Cc1cnc(C)nc1N`, for which the Potency result in experiment [1], in experiment [2], in experiment [3] and in experiment [4] was “inactive” each time.
As for `CC(C)(C)CC(=O)OCC(=O)[C@@]1(O)CC[C@H]2[C@@H]3CCC4=CC(=O)C=C[C@]4(C)[C@H]3[C@@H](O)C[C@@]21C`, the Potency entry in experiment [1] and in experiment [2] was “inactive” throughout. The Potency in experiment [3] is 11 µM (active); in experiment [4], 21.1 µM (active).
In the case of `CCC(CN)=C(c1ccccc1)c1ccccc1`, in experiment [1], the Potency entry is “inactive”. Further, the Potency in experiment [5] is 3.63 µM (active); in experiment [3] it was 11.5 µM (active).
`CC(NCCC(c1ccccc1)c1ccccc1)c1ccccc1` (centres undefined): the Potency entry in experiment [1] is “inactive”. In addition, the Potency in experiment [5] is 0.0871 µM (active); in experiment [3], 13.8 µM (active); in experiment [4], 18.8 µM (active).
In the same order, the values of `N#Cc1cc(NC(=O)C(=O)O)c(Cl)c(NC(=O)C(=O)O)c1` are “inactive”, “inactive”, “inactive” and “inactive”.
As for `CC[C@@H]([C@H](C)O)n1ncn(-c2ccc(N3CCN(c4ccc(OC[C@@H]5CO[C@@](Cn6cncn6)(c6ccc(F)cc6F)C5)cc4)CC3)cc2)c1=O`, the Potency result in experiment [1] and in experiment [5] was “inactive” each time.
Consider `CC(C)=CCC/C(C)=C/CC/C(C)=C/C(=O)OCC(=O)[C@@]1(O)CC[C@H]2[C@@H]3CCC4=CC(=O)C=C[C@]4(C)[C@H]3[C@@H](O)C[C@@]21C`, for which the Potency entry in experiment [1] and in experiment [5] was “inactive” in each case. Moreover, the Potency in experiment [3] was 1.74 µM (active).
Take `O=C(Nc1ccc(S(=O)(=O)N2CCOCC2)cc1)c1cc(Cl)ccc1NS(=O)(=O)c1ccc(Cl)s1`: the Potency result in experiment [1] and in experiment [4] was “inactive” in each case. The Potency is 15.5 µM (active) in experiment [5] and 0.0436 µM (active) in experiment [3].
As for `CN1CC(=O)N2[C@H](c3ccc4c(c3)OCO4)c3[nH]c4ccccc4c3C[C@@H]2C1=O`, the Potency entry in experiment [1], in experiment [2] and in experiment [4] was “inactive” each time.
On to `CCCCNc1ccc(C(=O)OCCN(CC)CC)cc1`, for which the Potency result in experiment [1], in experiment [3] and in experiment [4] was “inactive” in each case. Also, the Potency in experiment [5] was 3.47 µM (active).
On to `CN1CC[C@H](c2c(O)cc(O)c3c(=O)cc(-c4ccccc4Cl)oc23)[C@H](O)C1`, for which the Potency entry in experiment [1] and in experiment [3] was “inactive” in each case. The Potency is 12.3 µM (active) in experiment [5] and 0.0211 µM (active) in experiment [4].
Take `CCOC(=O)C(=O)CCc1ccccc1`: the Potency entry in experiment [1], in experiment [2] and in experiment [4] was “inactive” in each case.
For `O=C(Nc1ccc(Cl)cc1)Nc1ccc(Cl)c(Cl)c1`, the Potency entry in experiment [1] and in experiment [5] was “inactive” each time. The figures for the Potency in experiment [3] and in experiment [4] were 4.36 µM (active) and 6.68 µM (active), respectively.
Take `CCCCCOc1ccccc1/C(=C\SC)n1ccnc1`: in experiment [1], the Potency entry is “inactive”. Moreover, the Potency in experiment [5] was 0.977 µM (active); in experiment [3], 3.89 µM (active); in experiment [4], 13.3 µM (active).
On to `O=C(OCC(O)CO)c1ccccc1Nc1ccnc2c(C(F)(F)F)cccc12` (centres undefined), for which the Potency result in experiment [1] was “inactive”. In addition, the Potency in experiment [5] was 11 µM (active); in experiment [3], 6.17 µM (active).
Consider `Cc1cccc(N(C)C(=S)Oc2ccc3c(c2)CCC3)c1`, for which the Potency entry in experiment [1], in experiment [2] and in experiment [4] was “inactive” in each case.
Turning to `CC1CCCCN1CCCOC(=O)c1ccc(OC2CCCCC2)cc1` (centres undefined), the Potency result in experiment [1] and in experiment [3] was “inactive” throughout. Moreover, the Potency in experiment [5] is 11 µM (active).
`CC(=O)OCC(=O)Nc1cc(C#N)cc(NC(=O)COC(C)=O)c1Cl`: the Potency result in experiment [1], in experiment [5], in experiment [6], in experiment [3] and in experiment [4] was “inactive” throughout.
For the molecule `CC[N+]1(CC)CCC(=C(c2ccccc2)c2ccccc2)C1C` (centres undefined), the Potency entry in experiment [1] and in experiment [3] was “inactive” in each case. Moreover, the Potency in experiment [5] was 1.74 µM (active).
For the molecule `O=C(NN1CCCC1)NS(=O)(=O)c1ccc(Cl)cc1`, the Potency result in experiment [1], in experiment [5], in experiment [6], in experiment [3] and in experiment [4] was “inactive” each time.
Regarding `COC(=O)c1ccc(NC(C)=O)cc1OC`, the Potency entry in experiment [1], in experiment [5], in experiment [3] and in experiment [4] was “inactive” in each case.
For `O=C(O)[C@H](O)[C@@H](O)[C@H](O[C@@H]1O[C@H](CO)[C@H](O)[C@H](O)[C@H]1O)[C@H](O)CO`, the Potency result in experiment [1], in experiment [5], in experiment [3] and in experiment [4] was “inactive” in each case.
With `CC(C)=CCNc1ncnc2c1ncn2[C@@H]1O[C@H](CO)[C@@H](O)[C@H]1O`, the Potency result in experiment [1], in experiment [5] and in experiment [3] was “inactive” throughout. Besides, the Potency in experiment [4] is 1.68 µM (active).
Consider `CCOC(=O)Cn1cccc1-c1nc(-c2ccc(OC)cc2)c(-c2ccc(OC)cc2)s1`, for which the Potency result in experiment [1] and in experiment [5] was “inactive” throughout.
Take `O=C1Nc2cc(Cl)ccc2Oc2ccccc21`: the Potency result in experiment [1], in experiment [5], in experiment [3] and in experiment [4] was “inactive” each time.
Consider `CCN(CC)CC(=O)OCC(=O)[C@@]1(O)CC[C@H]2[C@@H]3CCC4=CC(=O)CC[C@]4(C)[C@H]3[C@@H](O)C[C@@]21C`, for which the Potency result in experiment [1], in experiment [5] and in experiment [3] was “inactive” each time.
For `Cc1cc(=O)oc2cc(O[C@@H]3SC[C@@H](O)[C@H](O)[C@H]3O)ccc12`, the Potency entry in experiment [1], in experiment [5], in experiment [3] and in experiment [4] was “inactive” each time.
As for `c1ccc(C(O[C@H]2CCCN(CCc3ccc4c(c3)OCO4)C2)c2ccccc2)cc1`, the Potency result in experiment [1] is “inactive”. Moreover, the results for the Potency in experiment [5] and in experiment [3] were 0.0123 µM (active) and 24.5 µM (active), respectively.
